# Measurements reported in PubChem BioAssay (Tox21).
# Results filed as inconclusive are left out. Unmarked numbers belong to inactive results. The source made the active and inactive calls. The call rests on the fitted dose curve; in most records, active means well fitted cell-killing curve with a large enough effect in the repeat runs; inconclusive means weak or mixed curves, or effect the other way; inactive means flat fitted curve, though single readings scatter.
# Assay: cAMP Responsive Elements (CRE) small molecule antagonists, cell-based qHTS assay: qHTS cell viability counter screen (AID 2060913); further: nearly all actives have a fitted effect of over 40% in size
# Details: CRE-bla HEK293T viability, CellTiter-Glo luminescence, 5 h; series mostly up to 92.4 µM; viability change, negative = cytotoxic: at the top concentration
# Method in brief: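 Cytotoxicity read in the same wells as the CRE-bla HEK293T antagonist assay: after 3 h compound with 0.25 uM NKH477 final and 2 h beta-lactamase substrate, CellTiter-Glo luminescence measured.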
# On the % scale 0 is the no-effect control and ±100 the full control effect.
SMILES,"viability change, negative = cytotoxic",Potency
CC1CCCNC1 (stereo not given),-8.1%,–
O=C(NCC1CN(c2ccc(N3CCOCC3=O)cc2)C(=O)O1)c1ccc(Cl)s1 (stereo not given),3.8% [at 42.5 µM],–
Cc1ccc(N(C)C)cc1,–,inactive
CCC(CC)(CC(=O)Nc1cccc(/C=C/c2nc(C3CCC3)cs2)c1)C(=O)O,-5.07% [at 42.5 µM],–
COCCOCCOC,–,inactive
CCCCCCCC(C)=O,-9.79%,–
Nc1nc2c(ncn2COCCO)c(=O)[nH]1,-1.39% [at 42.5 µM],–
O=C(O)c1ccc(Cl)cc1Cl,12%,–
O=[N+]([O-])c1ccc(CO)cc1,2.01%,–
NC(N)=NC(=O)Cc1c(Cl)cccc1Cl,-3.3% [at 42.5 µM],–
C=CC(=O)OCCOC(=O)CCC(=O)O,6.41%,–
O=C(CCN1CCN2CCCC2C1)N1c2ccccc2Sc2ccc(Cl)cc21 (stereo not given),0.501% [at 18.9 µM],–
CCCCCCCOC(=O)c1ccc(O)cc1,–,inactive
Cc1ccc2c(Br)cc(Br)c(O)c2n1,15.5% [at 42.5 µM],–
CC(=O)Nc1ccccc1O,3.02%,–
O=C(O)/C=C\C(=O)O,–,inactive
NC(=O)CC[C@@H]1NC(=O)[C@H](Cc2ccccc2)NC(=O)[C@H](Cc2ccc(O)cc2)NC(=O)CCSSC[C@@H](C(=O)N2CCC[C@H]2C(=O)N[C@@H](CCCN=C(N)N)C(=O)NCC(N)=O)NC(=O)[C@H](CC(N)=O)NC1=O,1.96% [at 42.5 µM],–
CC1C(C)(C)C2=C(C(=O)CCC2)C1(C)C (stereo not given),-0.407%,–
OC[C@H]1O[C@H](O[C@H]2O[C@H](CO)[C@@H](O)[C@H](O)[C@H]2O)[C@H](O)[C@@H](O)[C@@H]1O,0.293%,–
CC(C)(c1ccc(O)cc1)c1ccc(O)cc1,7.7%,–

SMILES,"viability change, negative = cytotoxic",Potency
c1ccc2c(c1)ccc1ccccc12,–,inactive
Cc1cccc(N(C)C(=S)Oc2ccc3c(c2)CCC3)c1,-14% [at 42.5 µM],–
CC1(C)[C@H]2CC[C@]1(C)[C@H](O)C2,-6.44%,–
CCCCCCCCCCCCCCCBr,-0.958% [at 42.5 µM],–
CCC(=O)c1c(O)cc(O)cc1O,-2.85% [at 42.5 µM],–
CC(CN=Cc1ccccc1O)N=Cc1ccccc1O (stereo not given),0.251%,–
CCCOC(=O)CC,-0.41%,–
CCCCC/C=C\CCC=O,-0.234%,–
C[Si](C)(C)O[Si](O)(O)O,-1.77%,–
Cc1cc(SC2=C(O)C[C@@](CCc3ccc(N)cc3)(C(C)C)OC2=O)c(C(C)(C)C)cc1CO,-6.01%,–
Oc1ccc(Oc2ccccc2)cc1,3.29%,–
CNc1ccc([N+](=O)[O-])cc1,4.39%,–
NC(=Nc1ccccc1)Nc1ccccc1,–,inactive
OC12N=C(c3ccccc3)SC1Cc1cc(Cl)ccc12 (stereo not given),-4.07%,–
OCCOCCN1CCN(C2=Nc3ccccc3Sc3ccccc32)CC1,–,inactive
Nc1cc(C(F)(F)F)ccc1S,-12.4% [at 42.5 µM],–
CCCCCCCC/C=C/CCCOC(C)=O,3.93%,–
O=C(O)CP(=O)(O)O,-0.405% [at 42.5 µM],–
O=C(O)Cc1ccc(Cl)cc1Cl,-0.818%,–
Cc1ccc(S(=O)(=O)NC(=O)NC2CCCCCCC2)cc1,1.89% [at 42.5 µM],–

# Assay: cAMP Responsive Elements (CRE) small molecule agonists, cell-based qHTS assay: qHTS cell viability counter screen (AID 2060914);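 further: viability read after 3 h of compound exposure; nearly all actives have a fitted effect of over 50% in size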
# Details: CRE-bla HEK293T viability, CellTiter-Glo luminescence, 5 h; series mostly up to 92.4 µM; activity change, negative = cytotoxicity: at the top concentration
# Method in brief: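 CRE-bla HEK293T cells in 10% dialyzed FBS medium were exposed to compounds for 3 h at 37C after 18 h plating. CellTiter-Glo was then added in the same wells, and luminescence was read after 30 min at room temperature.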
SMILES,"activity change, negative = cytotoxicity",Potency
CC1CCCNC1 (stereo not given),-14%,–
O=C(NCC1CN(c2ccc(N3CCOCC3=O)cc2)C(=O)O1)c1ccc(Cl)s1 (stereo not given),-12.9% [at 42.5 µM],–
Cc1ccc(N(C)C)cc1,–,inactive
CCC(CC)(CC(=O)Nc1cccc(/C=C/c2nc(C3CCC3)cs2)c1)C(=O)O,2.58% [at 42.5 µM],–
COCCOCCOC,–,inactive
CCCCCCCC(C)=O,-1.23%,–
Nc1nc2c(ncn2COCCO)c(=O)[nH]1,0.524% [at 42.5 µM],–
O=C(O)c1ccc(Cl)cc1Cl,7.42%,–
O=[N+]([O-])c1ccc(CO)cc1,6.88%,–
NC(N)=NC(=O)Cc1c(Cl)cccc1Cl,0.811% [at 42.5 µM],–
C=CC(=O)OCCOC(=O)CCC(=O)O,0.827%,–
O=C(CCN1CCN2CCCC2C1)N1c2ccccc2Sc2ccc(Cl)cc21 (stereo not given),5.15% [at 18.9 µM],–
CCCCCCCOC(=O)c1ccc(O)cc1,–,inactive
Cc1ccc2c(Br)cc(Br)c(O)c2n1,0.0452% [at 42.5 µM],–
CC(=O)Nc1ccccc1O,5.43%,–
O=C(O)/C=C\C(=O)O,–,inactive
NC(=O)CC[C@@H]1NC(=O)[C@H](Cc2ccccc2)NC(=O)[C@H](Cc2ccc(O)cc2)NC(=O)CCSSC[C@@H](C(=O)N2CCC[C@H]2C(=O)N[C@@H](CCCN=C(N)N)C(=O)NCC(N)=O)NC(=O)[C@H](CC(N)=O)NC1=O,-2.97% [at 42.5 µM],–
CC1C(C)(C)C2=C(C(=O)CCC2)C1(C)C (stereo not given),-5.51%,–
OC[C@H]1O[C@H](O[C@H]2O[C@H](CO)[C@@H](O)[C@H](O)[C@H]2O)[C@H](O)[C@@H](O)[C@@H]1O,7.12%,–
CC(C)(c1ccc(O)cc1)c1ccc(O)cc1,-3.34%,–

SMILES,"activity change, negative = cytotoxicity",Potency
c1ccc2c(c1)ccc1ccccc12,–,inactive
Cc1cccc(N(C)C(=S)Oc2ccc3c(c2)CCC3)c1,-15.9% [at 42.5 µM],–
CC1(C)[C@H]2CC[C@]1(C)[C@H](O)C2,-1.72%,–
CCCCCCCCCCCCCCCBr,-7.18% [at 42.5 µM],–
CCC(=O)c1c(O)cc(O)cc1O,-12.4% [at 42.5 µM],–
CC(CN=Cc1ccccc1O)N=Cc1ccccc1O (stereo not given),5.48%,–
CCCOC(=O)CC,4.95%,–
CCCCC/C=C\CCC=O,-3.77%,–
C[Si](C)(C)O[Si](O)(O)O,-5.02%,–
Cc1cc(SC2=C(O)C[C@@](CCc3ccc(N)cc3)(C(C)C)OC2=O)c(C(C)(C)C)cc1CO,8.21%,–
Oc1ccc(Oc2ccccc2)cc1,-17.3%,–
CNc1ccc([N+](=O)[O-])cc1,-3.42%,–
NC(=Nc1ccccc1)Nc1ccccc1,3.84% [at 42.5 µM],–
OC12N=C(c3ccccc3)SC1Cc1cc(Cl)ccc12 (stereo not given),-12.4%,–
OCCOCCN1CCN(C2=Nc3ccccc3Sc3ccccc32)CC1,–,inactive
Nc1cc(C(F)(F)F)ccc1S,-27.3% [at 42.5 µM],–
CCCCCCCC/C=C/CCCOC(C)=O,4.35%,–
O=C(O)CP(=O)(O)O,14.9% [at 42.5 µM],–
O=C(O)Cc1ccc(Cl)cc1Cl,-1.53%,–
Cc1ccc(S(=O)(=O)NC(=O)NC2CCCCCCC2)cc1,10.2% [at 42.5 µM],–
